# Laboratory results published in PubChem BioAssay (Tox21).
# The source made the active and inactive calls. A call without a number means that no potency is given here. Calls follow the shape of the dose curve; as a rule, active = well fitted curve in the direction sought with a large enough effect in the repeat runs; inconclusive = weak or mixed curves; inactive = flat fitted curve, though single readings scatter.
# Assay: qHTS assay to test for compound auto fluorescence at 590 nm (red) in HepG2 cell free culture (AID 720684)
# Details: cell-free medium autofluorescence, red 540/590 nm; series mostly up to 91.3 µM; fluorescence, % of Rose Bengal: at the top concentration
# Text: U.S. Tox21 Program National Center for Advancing Translational Sciences [NCATS] NIH Chemical Genomics Center [NCGC] U.S. Environmental Protection Agency [EPA] National Institutes of Environmental Health Sciences [NIEHS] National Toxicology Program [NTP] U.S. Food and Drug Administration [FDA] Tox21 Assay Overview: Compound auto fluorescence often interferes with screening of the compound library against various biological targets and signaling pathways. Some of these compounds may have fluorophoric properties. Such properties may interfere with the assay outputs resulting in false positives and/or negatives. To decrease such complications and ensure the compound activities are relevant in terms of biological response, the Tox21 10K compound library was screened for auto fluorescence. From the fluorophores used as reporter signals in our screening assays, the auto fluorescence equivalencies of compounds against three fluorophores have been evaluated: Triamterene, Fluorescein and Rose Bengal sodium for blue, green and red fluorescence, respectively. The fluorescence intensities were measured using Excitation/Emission wavelengths at 405/460nm, 485/535nm and 540/590nm for blue, green and red labels, respectively. This assay includes the red fluorescence data.
# Tox21 Assay Protocol Summary: 5 uL of culture medium (MEM containing 10% FBS) per well was dispensed into black wall/clear bottom 1536-well plates using a Multidrop Combi Dispenser (ThermoFisher Scientific, Waltham, MA). After 23 nL compound or DMSO vehicle was transferred into assay plate by a pintool work station (Kalypsys, San Diego, CA), fluorescence intensities in the assay plates were measured by an Envision (PerkinElmer, Shelton, CT) plate reader using three labels for measuring blue, green and red fluorescence at […] 460, 535 and 590nm respectively.
Compound,Potency,"fluorescence, % of Rose Bengal"
O=C1NS(=O)(=O)c2ccccc21,inactive,–
CC(=O)C(=O)O,inactive,–
Cc1cn([C@H]2C=C[C@@H](CO)O2)c(=O)[nH]c1=O,inactive,–
O=C1NC(=O)C(c2ccccc2)(c2ccccc2)N1,inactive,–
CN(C)CCOC(C)(c1ccccc1)c1ccccn1 (stereo not given),inactive,–
CCCCC1(COC(=O)CCC(=O)O)C(=O)N(c2ccccc2)N(c2ccccc2)C1=O,inactive,–
Cc1c(C(=O)O)c(O)cc2c1C(=O)c1c(O)c([C@@H]3O[C@H](CO)[C@@H](O)[C@H](O)[C@H]3O)c(O)c(O)c1C2=O,inactive,–
CCCCC(CC)C(=O)O (stereo not given),inactive,–
Nc1c(N=Nc2ccc(-c3ccc(N=Nc4cc(S(=O)(=O)O)c5ccccc5c4N)cc3)cc2)cc(S(=O)(=O)O)c2ccccc12,inactive,–
CCCc1cc(=O)[nH]c(=S)[nH]1,inactive,–
Nc1c2c(nc3ccccc13)CCCC2,inactive,–
Cc1ncc([N+](=O)[O-])n1CCO,inactive,–
CN1CCC[C@H]1c1cccnc1,inactive,–
NC(=O)c1cccnc1,inactive,–
Cc1ncc([N+](=O)[O-])n1C,inactive,–
CCN(CC)C(=O)c1cccc(C)c1,inactive,–
CCCCOC(=O)c1ccc(O)cc1,inactive,–
C[C@](N)(Cc1ccc(O)c(O)c1)C(=O)O,inactive,–
Nc1ccc(S(N)(=O)=O)cc1,inactive,–
CC(=O)CCC(=O)O,inactive,–

Compound,Potency,"fluorescence, % of Rose Bengal"
CN1[C@@H]2CC(OC(=O)[C@H](CO)c3ccccc3)C[C@H]1[C@@H]1O[C@@H]12 (stereo not given in full),inactive,–
COc1ccc(CN(CCN(C)C)c2ccccn2)cc1,inactive,–
C=C(C)C(=O)OCC(C)O (stereo not given),inactive,–
F[B-](F)(F)F,inactive,–
Cc1cccc(C)c1,inactive,–
CC/C(=C(\c1ccccc1)c1ccc(OCCN(C)C)cc1)c1ccccc1,inactive,–
Cc1cc(C)nc(NS(=O)(=O)c2ccc(N)cc2)n1,inactive,–
C/C=C/C=C/C(=O)O,inactive,–
C=CCc1ccc(O)c(OC)c1,inactive,–
Nc1ccc([N+](=O)[O-])cc1O,–,-0.413% (inactive)
CCCCCCc1ccc(O)cc1O,inactive,–
COc1ccc(C(Cl)=C(c2ccc(OC)cc2)c2ccc(OC)cc2)cc1,inactive,–
CC1(C)S[C@@H]2[C@H](NC(=O)[C@H](N)c3ccccc3)C(=O)N2[C@H]1C(=O)O,inactive,–
CCCCNC(=O)NS(=O)(=O)c1ccc(C)cc1,inactive,–
O=CC(=O)c1ccccc1,–,0.0133% (inactive)
CC(=O)Nc1c(I)c(NC(C)=O)c(I)c(C(=O)O)c1I,inactive,–
C=C1CC[C@H](O)C/C1=C\C=C1/CCC[C@]2(C)[C@@H]([C@H](C)CCCC(C)C)CC[C@@H]12,inactive,–
Nc1ccc(O)c([N+](=O)[O-])c1,–,0.207% (inactive)
CS(=O)(=O)OCCCCOS(C)(=O)=O,inactive,–
O=S1(=O)OC(c2ccc(O)cc2)(c2ccc(O)cc2)c2ccccc21,inactive,–
